Consider 29 molecules from PubChem BioAssay (NCATS).

Where “and” joins values, the source holds several entries; their conditions need not be identical. Equal entries are not always repeated. Inconclusive results are not listed. Values without a mark were called inactive. Calls of active or inactive are those of the source. Calls follow the shape of the dose curve; as a rule, active = well fitted curve in the direction sought with a large enough effect; inconclusive = small, poorly fitted or top-dose-only effect, or another doubt; inactive = no such curve, though single readings can be large; an effect the other way counts as inactive or inconclusive.

Experiment [1] is described as follows: Viability qHTS for spleen associated tyrosine kinase inhibitor (SYKi) drug resistant MV4-11 cells (AID 1963824). Also: nearly all actives have a fitted effect of over 35% in size. In outline:
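SYK inhibitor-resistant MV4-11 AML cells, 500 per well, added to predispensed compounds and incubated 72 hr at 37 C, 5% CO2. Viability measured by CellTiter-Glo luminescence after 10 min at room temperature.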

The nature of experiment [2]: Cellular viability qHTS for adrenocortical cancer (ACC) cell line SW-13 (AID 1963989). Also: nearly all actives have a fitted effect of over 65% in size.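 As to activity (max response): cells grown in serum-free medium with ITS supplement; % is scaled to controls: 0 for no effect and ±100 for the full control effect.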 The conditions noted are these: SW-13 ACC cells viability, CellTiter-Glo, 48 h; activity (max response): hits give low values. In outline:
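Compound titrations (up to 46 uM final, in DMSO) were applied to SW-13 cells for 48 h at 37C/5% CO2. Reading used CellTiter-Glo after 20 min at room temperature; fitted curves yielded IC50 and efficacy.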
For orientation: qHTS replaces the single test concentration by a dilution series.

A short description of experiment [3]: Cellular viability qHTS for adrenocortical cancer (ACC) cell line NCI-H295R (AID 1963990). Also: nearly all actives have a fitted effect of over 60% in size. An outline of the steps:
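Readout: CellTiter-Glo luminescence, 20 min RT. Exposure: 48 h, 37C/5% CO2. Cells: NCI-H295R, ITS-DMEM serum-free. Range: up to 46 uM. Analysis: 4PL fit, IC50 plus efficacy.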
Potency is read from the fitted curve at half-maximal effect.

With `CCN1CCN(c2cc(-c3ccc(F)cc3)c3c(n2)CCCCCC3)CC1`, the Potency result in experiment [1] and in experiment [3] was “inactive” each time. In experiment [2], the activity (max response) is -1.29%.

For `O=C(/C=C\n1cnc(-c2cc(C(F)(F)F)cc(C(F)(F)F)c2)n1)NNc1ccccn1`, the Potency in experiment [1] was 2.63 µM (active); in experiment [2] it was 11.2 µM (active); in experiment [3], 3.98 µM (active).

As for `CC(O)C(=O)O` (configuration not stated), the Potency result in experiment [1] and in experiment [3] was “inactive” in each case. Moreover, the activity (max response) in experiment [2] is 6.49%.

Take `COC(=O)C1=C(C)NC(c2ncc(F)cc2F)=N[C@@H]1c1ccc(F)cc1Cl`: the Potency in experiment [1] is 20.9 µM (active). Moreover, the activity (max response) in experiment [2] is -20.4%. Moreover, the Potency result in experiment [3] was “inactive”.

`COc1cc(N)c(Cl)cc1C(=O)NC1CCN(Cc2ccccc2)CC1`: the Potency entry in experiment [1] and in experiment [3] was “inactive” throughout. Moreover, the activity (max response) in experiment [2] was -15.7%.

For the molecule `Cc1c[nH]c2nc(Nc3ccc(N4CCN(C)CC4)c(F)c3)nc(-c3cccc(CC#N)c3)c12`, the figures for the Potency in experiment [1], in experiment [2] and in experiment [3] were 0.0059 µM (active), 2.24 µM (active) and 2.51 µM (active), respectively.

For `CCCC(=O)Nc1ccc(O)c(C(C)=O)c1`, the Potency result in experiment [1] and in experiment [3] was “inactive” in each case. In experiment [2], the activity (max response) is 10.4%.

Consider `Cc1cccc(C)c1NC(=O)CN(CC(=O)O)CC(=O)O`, for which the Potency result in experiment [1] and in experiment [3] was “inactive” each time. Moreover, the activity (max response) in experiment [2] is 9.48%.

Consider `CN(C)C/C=C/C(=O)Nc1ccc(C(=O)N2CCC[C@@H](Nc3ncc(Cl)c(-c4c[nH]c5ccccc45)n3)C2)cc1`, for which the Potency was 0.0934 µM (active) in experiment [1], 0.251 µM (active) in experiment [2] and 10 µM (active) in experiment [3].

As to `C#C[C@]1(O)CC[C@H]2[C@@H]3CCc4cc(OC5CCCC5)ccc4[C@H]3CC[C@@]21C`, the Potency in experiment [1] is 11.9 µM (active); in experiment [3] it was 14.6 µM (active). The activity (max response) in experiment [2] is -6.39%.

Turning to `Nc1cccc2c1CN([C@H]1CCC(=O)NC1=O)C2=O`, the Potency result in experiment [1] and in experiment [3] was “inactive” throughout. Further, the activity (max response) in experiment [2] is -17.5%.

With `Cc1cccc(C)c1NC(=O)CN1CCCCCC1`, the Potency entry in experiment [1] and in experiment [3] was “inactive” in each case. In experiment [2], the activity (max response) is 6.22%.

With `O=C(Nc1ccc(C(=O)O)c(O)c1)c1ccccc1`, the Potency entry in experiment [1] and in experiment [3] was “inactive” throughout. For the same molecule, in experiment [2], the activity (max response) was 1.55%.

`CC(C)[C@H](CO)Nc1nc(Nc2ccc(C(=O)O)c(Cl)c2)c2ncn(C(C)C)c2n1`: in experiment [1], the Potency is 16.6 µM (active). The activity (max response) in experiment [2] was 10.6%. Also, the Potency result in experiment [3] was “inactive”.

On to `O=C(CCOCCOCCOCCOCCC(=O)Nc1c(I)cc(I)c(C(=O)O)c1I)Nc1c(I)cc(I)c(C(=O)O)c1I`, for which the Potency entry in experiment [1] and in experiment [3] was “inactive” in each case. Moreover, the activity (max response) in experiment [2] is 6.37%.

As for `Clc1ccccc1CN1CCc2sccc2C1`, the Potency in experiment [1] is 18.8 µM (active). Also, the activity (max response) in experiment [2] is 1.55%. Besides, in experiment [3], the Potency result was “inactive”.

For the molecule `COc1ccc(/C=C\c2cc(OC)c(OC)c(OC)c2)cc1O`, the Potency in experiment [1] is 0.0047 µM (active); in experiment [2], 0.01 µM (active); in experiment [3], 0.0089 µM (active).

With `COc1ccc(N2C(=O)N(c3c(C)cccc3Cl)Cc3cnc(Nc4ccc(C5CCN(C)CC5)cc4OC)nc32)nc1`, the Potency was 1.48 µM (active) in experiment [1], 2.24 µM (active) in experiment [2] and 17.8 µM (active) in experiment [3].

For `CN[C@@H]1[C@H](O[C@H]2[C@H](O[C@@H]3[C@@H](O)[C@H](O)[C@@H](N=C(N)N)[C@H](O)[C@H]3N=C(N)N)O[C@@H](C)[C@]2(O)C=O)O[C@@H](CO)[C@H](O)[C@H]1O`, the Potency result in experiment [1] and in experiment [3] was “inactive” in each case. Further, in experiment [2], the activity (max response) is 6.19%.

On to `Nc1ccc(O)c(C(=O)O)c1`, for which the Potency entry in experiment [1] and in experiment [3] was “inactive” throughout. In addition, the activity (max response) in experiment [2] is 6.74%.

Regarding `COc1cccc2c1C(=O)c1c(O)c3c(c(O)c1C2=O)C[C@@](O)(C(=O)CO)C[C@@H]3O[C@H]1C[C@H](N)[C@H](O)[C@H](C)O1`, the Potency in experiment [1] is 0.299 µM (active); in experiment [2], 2.31 µM (active) and 891 nM (active); in experiment [3], 23.1 µM (active) and 7.08 µM (active).

As to `CC1(C)O[C@@H]2C[C@H]3[C@@H]4C[C@H](F)C5=CC(=O)C=C[C@]5(C)[C@H]4[C@@H](O)C[C@]3(C)[C@]2(C(=O)CO)O1`, in experiment [1], the Potency was 18.6 µM (active). For the same molecule, the activity (max response) in experiment [2] was -3.16% and 0.473%. Also, the Potency result in experiment [3] was “inactive”.

Consider `COc1ccc(CNC(=O)Nc2ncc([N+](=O)[O-])s2)cc1`, for which the Potency is 13 µM (active) in experiment [1], 25.1 µM (active) in experiment [2] and 28.2 µM (active) in experiment [3].

As for `Nc1nc(N)c2nc(-c3cccc(Cl)c3)c(N)nc2n1`, the Potency in experiment [1] was 1.48 µM (active); in experiment [2], 1.26 µM (active); in experiment [3], 1.12 µM (active).

`CN1CCC(=C2c3ccccc3Sc3ccccc32)CC1`: the results for the Potency in experiment [1], in experiment [2] and in experiment [3] were 16.8 µM (active), 23.1 µM (active) and 8.2 µM (active), respectively.

With `O=C(CCl)Nc1cccc(NC2=NS(=O)(=O)c3ccccc32)c1`, the Potency was 2.63 µM (active) in experiment [1], 8.91 µM (active) in experiment [2] and 3.16 µM (active) in experiment [3].

`COc1ccc(COc2ccc(Cc3cnc(N)nc3N)cc2OC)cc1`: the Potency in experiment [1] was 7.31 µM (active). Besides, the activity (max response) in experiment [2] was -16.4%. Moreover, the Potency result in experiment [3] is “inactive”.

Take `C[C@]12CCC(=O)C=C1[C@@H]1C[C@@H]1[C@H]1[C@@H]3[C@@H]4C[C@@H]4[C@@]4(CCC(=O)O4)[C@@]3(C)CC[C@@H]12`: in experiment [1], the Potency was 21.1 µM (active) and 18.6 µM (active). In experiment [2], the activity (max response) is -8.86% and -13.4%. Further, the Potency result in experiment [3] was “inactive”.

Consider `CN(C)CC[C@@H](c1ccc(Cl)cc1)c1ccccn1`, for which the Potency entry in experiment [1] and in experiment [3] was “inactive” throughout. In addition, the activity (max response) in experiment [2] is 7.75%.
